Results as given in PubChem BioAssay (NCI).
Where “and” joins values, the source holds several entries; their conditions need not be identical. Identical values can stand only once. About 83,000 compounds went through this panel and 20% of them were active in at least one assay; those are over-represented in the sample as a whole.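 Interpretation: 100, growth as untreated; towards 0, rising growth inhibition; 0, no net growth; 0 to -100, cell death. Compounds scoring below 10 were considered active.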 Calls of active or inactive are those of the source.

Key:
Experiment in all cases: NCI-60 one-dose screen, 48 h (100 = growth as untreated, 0 = no growth, -100 = all killed)
Settings in all cases: 10 µM unless noted
NCI-H23 lung = tested on: NCI-H23 lung
NCI-H226 lung = tested on: NCI-H226 lung
NCI-H322M lung = tested on: NCI-H322M lung
HOP-62 NSCLC = tested on: HOP-62 NSCLC
NCI-H460 lung = tested on: NCI-H460 lung
HOP-92 NSCLC = tested on: HOP-92 NSCLC
NCI-H522 lung = tested on: NCI-H522 lung
A549/ATCC NSCLC = tested on: A549/ATCC NSCLC
786-0 renal = tested on: 786-0 renal
COLO 205 colon = tested on: COLO 205 colon
DU-145 prostate = tested on: DU-145 prostate
K-562 leukemia = tested on: K-562 leukemia
MALME-3M melanoma = tested on: MALME-3M melanoma
MDA-MB-231 breast = tested on: MDA-MB-231 breast
RXF 393 renal = tested on: RXF 393 renal
SF-268 CNS = tested on: SF-268 CNS
SF-295 CNS = tested on: SF-295 CNS
SF-539 CNS = tested on: SF-539 CNS
UACC-257 melanoma = tested on: UACC-257 melanoma
M14 melanoma = tested on: M14 melanoma

Structure (SMILES)	growth (NCI-H23 lung)	growth (NCI-H226 lung)	growth (NCI-H322M lung)	growth (HOP-62 NSCLC)	growth (NCI-H460 lung)	growth (HOP-92 NSCLC)	growth (NCI-H522 lung)	growth (A549/ATCC NSCLC)	growth (786-0 renal)	growth (COLO 205 colon)	growth (DU-145 prostate)	growth (K-562 leukemia)	growth (MALME-3M melanoma)	growth (MDA-MB-231 breast)	growth (RXF 393 renal)	growth (SF-268 CNS)	growth (SF-295 CNS)	growth (SF-539 CNS)	growth (UACC-257 melanoma)	growth (M14 melanoma)
CCOc1ccc2cc(-c3nn(CC4CCNCC4)c4ncnc(N)c34)ccc2c1	77.5% (inactive) and 55.6% (inactive)	67.5% (inactive) and 52.5% (inactive)	91.6% (inactive) and 75.4% (inactive)	83.2% (inactive) and 64.9% (inactive)	96.7% (inactive) and 49.7% (inactive)	72.5% (inactive) and 26.5% (inactive)	86.5% (inactive) and 81.4% (inactive)	85% (inactive) and 59% (inactive)	91.4% (inactive) and 36% (inactive)	93% (inactive) and 15.3% (inactive)	108% (inactive) and 57.5% (inactive)	59.3% (inactive) and -8.9% (active)	73.7% (inactive) and -54.7% (active)	86.5% (inactive) and 15.6% (inactive)	55.4% (inactive) and 18% (inactive)	80.6% (inactive) and 41.1% (inactive)	108% (inactive) and 74.5% (inactive)	77.4% (inactive) and 40.2% (inactive)	-52.9% (active)	91.5% (inactive) and -42.6% (active)
CO/N=C/C=C\C(=O)N/C=C/C[C@H]1/C=C/[C@H](O)/C=C\C=C\c2cccc(O)c2C(=O)O1	61.4% (inactive) and 54.8% (inactive)	-81.9% (active) and -73.8% (active)	42.8% (inactive) and 51.7% (inactive)	19.5% (inactive) and 17.4% (inactive)	16.9% (inactive) and 8.82% (active)	23.9% (inactive) and -9.99% (active)	28.1% (inactive) and 15% (inactive)	18.1% (inactive) and 12% (inactive)	24.2% (inactive) and 18.7% (inactive)	15.2% (inactive) and 14.3% (inactive)	55.6% (inactive) and 40% (inactive)	4.46% (active) and 2.94% (active)	59.8% (inactive) and 22.5% (inactive)	27.3% (inactive) and 41.9% (inactive)	51% (inactive) and 55.5% (inactive)	45.5% (inactive) and 31.9% (inactive)	-36.9% (active) and -43.7% (active)	21% (inactive) and 4.04% (active)	-16.7% (active) and 21.8% (inactive)	-13.4% (active) and -41% (active)
Cc1ncsc1CCO	96% (inactive) and 94.8% (inactive)	95.8% (inactive) and 103% (inactive)	126% (inactive) and 89.4% (inactive)	103% (inactive) and 106% (inactive)	118% (inactive) and 106% (inactive)	91.2% (inactive) and 97.8% (inactive)	94.5% (inactive) and 85.9% (inactive)	96.2% (inactive) and 92.5% (inactive)	105% (inactive) and 96.9% (inactive)	118% (inactive) and 116% (inactive)	112% (inactive) and 105% (inactive)	103% (inactive) and 108% (inactive)	118% (inactive) and 86.2% (inactive)	103% (inactive) and 105% (inactive)	99% (inactive) and 133% (inactive)	101% (inactive) and 94.3% (inactive)	101% (inactive) and 100% (inactive)	111% (inactive) and 99.6% (inactive)	106% (inactive) and 92.9% (inactive)	107% (inactive) and 95.3% (inactive)
O=C1CCN(Cc2ccccc2)C(=S)N1	117% (inactive) and 100% (inactive)	110% (inactive) and 105% (inactive)	92.1% (inactive) and 93% (inactive)	101% (inactive) and 103% (inactive)	113% (inactive) and 105% (inactive)	70.4% (inactive) and 92.4% (inactive)	114% (inactive) and 95.1% (inactive)	107% (inactive) and 105% (inactive)	108% (inactive) and 109% (inactive)	111% (inactive) and 108% (inactive)	140% (inactive) and 107% (inactive)	87% (inactive)	92.6% (inactive) and 101% (inactive)	125% (inactive) and 98.1% (inactive)	122% (inactive) and 121% (inactive)	111% (inactive) and 99.5% (inactive)	118% (inactive) and 133% (inactive)	111% (inactive) and 98.6% (inactive)	114% (inactive) and 107% (inactive)	103% (inactive) and 112% (inactive)
